LmPK inhibitor: blocks Leishmania mexicana pyruvate kinase activity; actives 0.37% (n = 290,000); Potency, µM (titrated, usually from 57.5 µM), without a hit: at the top dose activity change, negative = inhibition, usual class: inhibitors; Q27686; AID 1721; purified LmPK, Kinase-Glo ATP luminescence, 1 h; further: potency means the concentration at half of the fitted maximal effect; on the % scale 0 is the no-effect control and ±100 the full control effect
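Kinase-Glo luminescence read after 1 h RT reaction of 0.1 nM LmPK with 0.5 mM PEP and 0.1 mM ADP. Activity scaled between uninhibited and enzyme-free controls.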
Shiga inhibitor: inhibitors of Shiga toxin in Vero cells; actives 9.2% (n = 290,000); AID 2315; inhibition, % at 38.7 µM; Vero cells, Shiga toxin protein synthesis inhibition reporter; in the data active means inhibition mostly above about 28%, no sharp cut-off; inactive means mostly below about 43%; further: 0% is about no effect
RE007 growth inh: less growth of the S. pombe RE007 Vpr strain | Potency, µM (titrated, usually from 92.2 µM), for the others: at the highest dose activity change, negative = less growth, most hits filed as inhibitors | actives 0.21% (n = 360,000) | AID 651644 | S. pombe RE007 Vpr strain, BacTiter-Glo ATP luminescence, 24 h; active means well fitted falling curve with a large enough effect; inconclusive means small, poorly fitted or top-dose-only effect; inactive means no such curve, though single readings can be large or run the other way; further: potency means the concentration at half of the fitted maximal effect; on the % scale 0 is the no-effect control and ±100 the full control effect; nearly all actives have a fitted effect of over 50% in size
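Fission yeast strain RE007, carrying one chromosomally integrated HIV-1 vpr copy, was seeded at OD 0.01 in PMG+AL medium with 23 nL pinned compound. After 24 h at 30 °C and 99% humidity, viability was read by BacTiter-Glo luminescence.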
FBPA Giardia inh: inhibitors of Giardia lamblia fructose-1,6-bisphosphate aldolase; A8B2U2; purified Giardia FBPA; Potency, µM (series often up to 59.6 µM), inactives show top-dose activity, negative = inhibition, actives largely listed as inhibitors; actives 0.71% (n = 290,000); further: potency means the concentration at half of the fitted maximal effect; on the % scale 0 is the no-effect control and ±100 the full control effect; nearly all actives have a fitted effect of over 55% in size
Target sequence (A8B2U2 whole entry, looked up): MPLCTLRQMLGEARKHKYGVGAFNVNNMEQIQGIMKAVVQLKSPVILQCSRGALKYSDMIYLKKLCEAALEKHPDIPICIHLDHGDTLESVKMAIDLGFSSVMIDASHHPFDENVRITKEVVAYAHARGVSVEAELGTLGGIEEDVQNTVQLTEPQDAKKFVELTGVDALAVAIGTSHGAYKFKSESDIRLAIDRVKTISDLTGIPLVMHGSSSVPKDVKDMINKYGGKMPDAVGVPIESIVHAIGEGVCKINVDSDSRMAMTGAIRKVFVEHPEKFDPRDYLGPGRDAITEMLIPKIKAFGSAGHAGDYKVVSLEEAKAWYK
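Giardia FBPA (40 nM reagent) was preincubated 10 min at RT with compound (up to 57.5 uM final), then substrate plus GAPDH/TPI/NAD/arsenate coupling system with diaphorase/resazurin was added; resorufin fluorescence (525/598 nm) was read after 20 min.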
Tb PYK inh: T. brucei pyruvate kinase inhibition | Q57TT1 | TbPYK enzyme, Kinase-Glo Plus ATP luminescence, 45 min | Potency, µM (doses to about 76.8 µM), for inactives: at the top dose activity, negative = inhibition, usual class: inhibitors | actives 0.12% (n = 410,000); further: potency means the concentration at half of the fitted maximal effect; on the % scale 0 is the no-effect control and ±100 the full control effect; nearly all actives have a fitted effect of over 50% in size
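T. brucei PYK with substrate was exposed to pin-transferred compounds across a concentration series, then started with 130 uM ADP (final). After 45 min at room temperature, Kinase-Glo Plus luminescence was read, normalized and curve-fitted.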
CHX counter: affects cycloheximide protein synthesis inhibition readout, counter-screen | actives 12% (n = 300,000) | max response, % | cell reporter, cycloheximide protein synthesis inhibition counterscreen | AID 2314; in the data active means max response mostly above about 13%, no sharp cut-off; inactive means mostly below about 14%; further: read at 38.3 µM for the half of the compounds with a filed dose; 0% is about no effect
* marks the source's active call; other numbers are inactive results. Shown is part of a subset that was picked to be rich in hits. Unless noted, the call rests on the fitted dose curve; in most records, active means well fitted curve in the direction sought with a large enough effect; inconclusive means small, poorly fitted or top-dose-only effect, or another doubt; inactive means no such curve, though single readings can be large; an effect the other way counts as inactive or inconclusive.

How did COc1cc(OC)c(NC(=O)CSc2nccn2C)cc1Cl do in these assays?
Tb PYK inh: -0.7%

How did O=C(COc1ccc2c(c1)CCC2)NCc1ccccc1 do in these assays?
LmPK inhibitor: 4.0%; Shiga inhibitor: 15.2; RE007 growth inh: inconclusive; FBPA Giardia inh: -2.4%; Tb PYK inh: 1.1%; CHX counter: 15.3

How did Cc1ccc(NC(=O)C2CCCN2C(=O)OCc2ccccc2)cc1F (configuration not stated) do in these assays?
LmPK inhibitor: 8.5%; Shiga inhibitor: -3.2; RE007 growth inh: 0.2%; Tb PYK inh: -8.6%; CHX counter: 8.3

What do the screens show for `CCn1c(NC(=O)c2ccc(F)cc2)c2ccccc2nc1=O`?
LmPK inhibitor: 0.1%; Shiga inhibitor: -18.0; RE007 growth inh: 0.2%; FBPA Giardia inh: -10.4%; Tb PYK inh: 5.6%; CHX counter: 6.7

What do the screens show for `Cc1ccc(-c2cc(C(=O)Nc3cc(C)ccc3C)[nH]n2)c(O)c1`?
LmPK inhibitor: -7.0%; Shiga inhibitor: 30.2*; RE007 growth inh: 28.2%; FBPA Giardia inh: -0.3%; Tb PYK inh: 10.4%; CHX counter: 18.3*

What do the screens show for `O=C(CC1C=CCC1)Nc1ccccc1` (configuration not stated)?
RE007 growth inh: -6.2%; Tb PYK inh: 1.3%

Results for CCOC(=O)CSc1nc2cc(C)cc(C)c2cc1C#N ?
LmPK inhibitor: 0.0%; Shiga inhibitor: 25.0; RE007 growth inh: -9.5%; FBPA Giardia inh: 8.7%; Tb PYK inh: -3.8%; CHX counter: 13.9*

How did O=C(O)c1ccc(NS(=O)(=O)/C=C/c2ccccc2)cc1 do in these assays?
LmPK inhibitor: 4.3%; Shiga inhibitor: 11.8; RE007 growth inh: -1.8%; FBPA Giardia inh: 26.4%; Tb PYK inh: -8.8%; CHX counter: 1.0

How did CC(=O)NCc1ccc2[nH]c(C)cc2c1 do in these assays?
LmPK inhibitor: -1.5%; Shiga inhibitor: 3.7; RE007 growth inh: 6.1%; FBPA Giardia inh: inconclusive; Tb PYK inh: -5.2%; CHX counter: -3.7

What do the screens show for `CC(C)CC(=O)NC(=S)NCCc1ccccc1`?
LmPK inhibitor: 2.9%; Shiga inhibitor: 57.1*; RE007 growth inh: inconclusive; FBPA Giardia inh: -9.9%; Tb PYK inh: 1.5%; CHX counter: 25.7*

Results for Cc1c(NC(=S)NC(=O)Cc2ccccc2)cccc1C(=O)O ?
LmPK inhibitor: 5.1%; Shiga inhibitor: 10.3; RE007 growth inh: 9.1%; FBPA Giardia inh: 11.4%; Tb PYK inh: 1.4%; CHX counter: 11.0

How did CC(=O)OCC(NC(=O)C(CCCCNC(=O)OCc1ccccc1)NC(=O)OC(C)(C)C)C1OC(n2cc(C)c(=O)[nH]c2=O)C(OC(C)=O)C1OC(C)=O (configuration not stated) do in these assays?
Shiga inhibitor: -7.3; FBPA Giardia inh: -0.2%; CHX counter: -2.4

How did CC(=O)c1ccc(NC(=S)Nc2cccc3cnccc23)cc1 do in these assays?
LmPK inhibitor: 5.2%; Shiga inhibitor: 46.5*; RE007 growth inh: -28.8%; FBPA Giardia inh: 1.99µM*; Tb PYK inh: -12.9%; CHX counter: 36.1*

What do the screens show for `COc1ccccc1CN(C)CC(=O)Nc1ccc(Cl)cc1C(F)(F)F`?
LmPK inhibitor: -8.6%; Shiga inhibitor: 13.0; RE007 growth inh: -12.3%; FBPA Giardia inh: inconclusive; Tb PYK inh: -11.1%; CHX counter: 14.8*

What do the screens show for `COc1cc(SC)ccc1C(=O)NC(C)C`?
LmPK inhibitor: -0.8%; Shiga inhibitor: 23.0; RE007 growth inh: -3.0%; FBPA Giardia inh: -4.9%; Tb PYK inh: -5.6%; CHX counter: 4.1

What do the screens show for `Cc1csc(NC(=O)c2cnc3ccccc3n2)n1`?
LmPK inhibitor: 0.9%; Shiga inhibitor: 21.6; RE007 growth inh: -5.1%; FBPA Giardia inh: -18.3%; Tb PYK inh: 4.1%; CHX counter: 8.4*

How did C=CCNC(=O)c1ccc(-c2nc3ccccc3nc2-c2ccccc2)cc1 do in these assays?
RE007 growth inh: 20.5%; Tb PYK inh: 0.9%

Results for CCOC(=O)c1c(S(=O)(=O)N2CCC(C(=O)Nc3cccc(C)n3)CC2)c(C)n(C)c1C ?
Tb PYK inh: 2.7%

Assay outcomes as filed in PubChem.
